Source: PubChem BioAssay
Sa ugtP lethal: kills S. aureus RN4220 lacking UgtP; S. aureus RN4220 ugtP deletion, OD600 growth, 16 h; growth inhibition, % (test concentration not listed); 330,000 tested, 0.54% active; AID 1259309; in the data active = growth inhibition above about 68%;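 note: plate controls were untreated wells for no effect and antibiotic for full effect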
CCHF vOTU inh: CCHFV vOTU protease inhibition | AID 651958 | 370,000 tested, 0.55% active | inhibition, % at 11.5 µM | Pep-AMC fluorescence; in the data active = inhibition above about 30%; note: 0% = vehicle wells with enzyme and 100% = no enzyme wells
Mtb hypoxia inh: inhibitors of hypoxia-regulated fluorescent reporter in Mycobacterium tuberculosis; AID 1159583; fluorescence inhibition, % (test concentration not listed); 300,000 tested, 0.1% active; M. tuberculosis hypoxia-regulated fluorescent reporter, fluorescence; in the data active = fluorescence inhibition mostly above about 23%, no sharp cut-off; inactive = mostly below about 17%
RN4220 kill: kills Staphylococcus aureus RN4220 | S. aureus RN4220 growth, OD600, 16 h | inhibition, % (concentration not given with the values) | 330,000 tested, 0.33% active | AID 1259311; in the data active = inhibition above about 85%;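 note: plate controls were untreated cells for no effect and reference antibiotic for full effect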
RecA intein inh: Mtb RecA intein splicing inhibition; inhibition, % (no concentration beside the values); P9WHJ3; cell-free RecA intein splicing, fluorescence; 290,000 tested, 0.75% active; AID 2221; in the data active = inhibition above about 30%;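 note: 0% = vehicle wells and 100% = reference inhibitor control wells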
Target sequence (P9WHJ3 whole entry, looked up): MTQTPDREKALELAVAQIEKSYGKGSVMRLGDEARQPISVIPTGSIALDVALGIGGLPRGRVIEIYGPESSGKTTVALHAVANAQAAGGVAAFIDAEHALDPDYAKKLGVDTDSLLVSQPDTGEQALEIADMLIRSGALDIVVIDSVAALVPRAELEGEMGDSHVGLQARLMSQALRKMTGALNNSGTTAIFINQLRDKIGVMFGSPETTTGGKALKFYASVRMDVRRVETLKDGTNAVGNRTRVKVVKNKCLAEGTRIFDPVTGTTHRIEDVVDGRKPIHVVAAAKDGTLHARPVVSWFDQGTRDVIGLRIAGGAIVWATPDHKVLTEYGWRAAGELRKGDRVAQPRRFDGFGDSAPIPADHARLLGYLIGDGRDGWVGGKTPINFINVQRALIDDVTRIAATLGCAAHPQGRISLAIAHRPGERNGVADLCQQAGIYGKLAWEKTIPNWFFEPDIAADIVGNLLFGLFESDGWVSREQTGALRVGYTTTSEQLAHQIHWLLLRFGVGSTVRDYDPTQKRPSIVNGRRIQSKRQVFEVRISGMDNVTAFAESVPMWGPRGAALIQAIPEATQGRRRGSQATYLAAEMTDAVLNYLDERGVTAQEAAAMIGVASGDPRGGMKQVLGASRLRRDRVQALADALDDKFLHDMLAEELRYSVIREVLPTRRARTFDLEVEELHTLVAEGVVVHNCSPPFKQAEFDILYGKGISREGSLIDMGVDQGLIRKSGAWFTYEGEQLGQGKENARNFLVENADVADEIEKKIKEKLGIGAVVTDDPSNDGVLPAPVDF
BJeLR lethal: BJeLR cell viability loss; BJeLR (HRASV12) viability, CellTiter-Glo ATP luminescence, 48 h; inhibition, % (test concentration not listed); 300,000 tested, 0.17% active; AID 1554; in the data active = inhibition above about 50%
* marks the source's active call; other numbers are inactive results; · = not tested or not shown. This is a sample that favours compounds with a hit; in the whole collection about 1.6% have one here.

SMILES	Sa ugtP lethal	CCHF vOTU inh	Mtb hypoxia inh	RN4220 kill	RecA intein inh	BJeLR lethal
S=C1NCC(CC2CCCCC2)N1CC1CCCCC1 (configuration not stated)	4	·	13	-6	·	·
O=C(Nc1nc(-c2cccs2)cs1)c1ccc(Cl)s1	94*	6	·	61	7	3
Cc1ccccc1N(Cc1cc(=O)[nH]c2ccccc12)C(=O)C(C)C	14	-6	11	4	-1	3
COc1ccc(C=NNC(=O)CNS(=O)(=O)c2ccc(C)cc2)cc1	13	·	1	4	·	·
CC(C)(C)OC(=O)C(Cc1ccccc1)NC(=O)c1nc[nH]c1C(=O)N1CCNCC1 (configuration not stated)	10	·	9	8	·	·
Cc1ccc(NC(=O)C(OC(=O)c2ccc(C=O)cc2)c2ccccc2)cc1Cl (configuration not stated)	90*	·	9	-13	7	8
COc1cc(/C=C/c2ccc3cccc([N+](=O)[O-])c3n2)ccc1OCC(=O)O	7	13	6	4	10	9
CN(CCC=C1c2ccccc2CSc2ccccc21)CCCO	1	·	7	3	·	·
CCCCn1c(NC(C)=O)c(C#N)c2nc3ccccc3nc21	3	-128	10	25	-350	10
CC=CC(=O)OCC(=O)Nc1nc2ccc(C)cc2s1	-11	·	-2	-3	·	·
CCN1/C(=C/c2cc[n+](C)cc2)C=Cc2cc(C)ccc21	100*	4	24	54	·	·
COc1ccc(SCC(C)CN2CCC(C(C)(C)C)CCC2=O)cc1 (configuration not stated)	6	·	11	11	·	·
CC(=O)N(C)C1=C(O)c2ccccc2C(=O)C1=O	13	10	10	7	10	2
O=C(COC(=O)Cc1cccs1)NCC(=O)Nc1ccc(F)cc1	2	8	33*	5	·	·
Cc1c(OC2OC(CO)C(O)C(O)C2O)c(CO)c(OC2OC(CO)C(O)C(O)C2O)c2c1OC(c1ccccc1)CC2O (configuration not stated)	-10	·	5	9	·	·
O=C(Nn1c(SCc2ccccc2F)nc2ccsc2c1=O)c1ccccc1	37	8	3	65	12	-7
COC(=O)NN=C1CC(=NNC(=O)OC)c2ccccc21	6	·	0	6	·	·
O=C(NCc1nc2ccccc2[nH]1)C1=CC(c2ccccc2)CC(OCCCCO)O1 (configuration not stated)	2	·	1	1	·	·
Cc1c(C(=O)N2CCN(S(=O)(=O)c3ccc(F)cc3)CC2)oc2ccccc12	10	-8	39*	30	-1	-9
O=C(NC(=S)Nc1cccnc1Cl)c1ccc(Cl)cc1	88*	13	-1	5	-1	2
O=c1c2cc(Br)ccc2nc(-c2ccc(Cl)cc2)n1O	99*	-11	2	99*	1	2
O=P(CCCCCCCCCP(=O)(c1ccccc1)c1ccccc1)(c1ccccc1)c1ccccc1	-10	3	-1	5	60*	2
CCCCCCNC(=O)c1cccc(-c2ccc(C)c3ccccc23)n1	90*	8	11	-4	3	-4
CC1CN(C(C)CO)C(=O)Cc2cc(NS(C)(=O)=O)ccc2OC1CN(C)CC1CC1 (configuration not stated)	-10	·	11	2	·	·
COc1cc(/C=C/c2ccc3c([N+](=O)[O-])cccc3n2)ccc1OCC(=O)O	7	-9	77*	4	5	3
SMILES	Sa ugtP lethal	CCHF vOTU inh	Mtb hypoxia inh	RN4220 kill	RecA intein inh	BJeLR lethal
Cc1ccc(CN2C(CC(C)C)COCCS2(=O)=O)cc1 (configuration not stated)	-2	·	2	11	·	·
CSc1ccccc1C(=O)Nc1nc2ccccc2[nH]1	2	4	-14	-2	3	-16
NC(COc1ncn(-c2ccccc2)n1)=NS(=O)(=O)c1ccc(Cl)cc1Cl	-7	·	6	6	·	·
Oc1cc(Cl)ccc1Oc1ccc(Cl)cc1Cl	100*	-1	·	100*	21	-4
COc1ccc(NC(=S)Nc2cccc3cnccc23)cc1	3	3	10	1	4	0
Cc1ccc(-c2nc(N)sc2C)cc1	11	-6	-3	3	0	0
COc1cc(C=NO)ccc1OCc1ccc(C(=O)O)cc1	-5	·	7	-2	·	·
COc1cc(-c2c(-c3ccc4c(c3)OCO4)noc2-c2ccsc2)ccc1F	87*	-4	10	-6	-1	5
O=C(CCSc1ccc(Cl)cc1)c1ccco1	84*	-4	12	2	-2	-4
Oc1ccc(-c2cc(-c3ccc(O)cc3)nc(-c3ccccc3)n2)cc1	100*	20	-6	97*	0	-3
Cc1ccc(Nc2nc(N3CCOCC3)nc(N3CCOCC3)n2)cc1	1	-6	11	8	-4	-4
C#CCOCCOCCOCCNc1nc(N2CCN(C(=O)C(CCCCN)n3cc(C(N)CO)nn3)CC2)nc(N2CCN(C(=O)C(CCCCN)n3cc(C(N)CC(C)C)nn3)CC2)n1 (configuration not stated)	3	·	8	5	·	·
COc1cc(C=C(c2nc3ccccc3s2)c2nc3ccccc3s2)ccc1O	47	13	7	-9	51*	-8
CCC(C)Cc1cn(C(CCCCNC(=O)OC(C)(C)C)C(=O)NCCCCCCCCCCC(=O)N2CCN(C(=O)OC(C)(C)C)CC2)nn1 (configuration not stated)	2	·	-10	-3	·	·
CC(=O)Nc1ccc([As](=O)(O)c2ccc([N+](=O)[O-])cc2)cc1	0	-8	19	6	0	3
O=C(C#Cc1cccc([N+](=O)[O-])c1)c1ccccc1	98*	·	3	75	6	5
CC1CN(S(=O)(=O)c2ccc(C(=O)NCCCn3ccnc3)cc2)CC(C)O1 (configuration not stated)	3	-9	2	-1	-1	71*
COc1cccc(-c2sc3ccc(OC)cc3c2-c2ccc(OC)cc2F)c1	90*	1	2	-1	·	·
CCCOc1ccc(Cc2c(Cl)nc(SC)nc2OC)cc1	89*	3	-2	-4	4	4
